This is part of a sample that, as a whole, favours compounds with a hit. Of some 83,000 tested, about 20% had one in any assay.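 For each line, cells grew in 96-well plates with the test compound present at a single concentration for 48 hours.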 The source made the active and inactive calls. The calls were made as follows: active = growth percent below 10; inactive = the rest.
Legend:
Test in all cases: NCI-60 one-dose screen, 48 h (100 = growth as untreated, 0 = no growth, -100 = all killed)
Settings in all cases: 10 µM unless noted
SK-MEL-2 melanoma = test system: SK-MEL-2 melanoma
EKVX NSCLC = test system: EKVX NSCLC
SN12C renal = test system: SN12C renal
UO-31 renal = test system: UO-31 renal
TK-10 renal = test system: TK-10 renal
ACHN renal = test system: ACHN renal
CAKI-1 renal = test system: CAKI-1 renal
A498 renal = test system: A498 renal
CCRF-CEM leukemia = test system: CCRF-CEM leukemia
MOLT-4 leukemia = test system: MOLT-4 leukemia

Measured: growth

C#CC(F)(F)[C@]1(O)CC[C@H]2[C@@H]3CCC4=CC(=O)CCC4=C3[C@@H](c3ccc(C(C)=O)cc3)C[C@@]21C
inactive: SK-MEL-2 melanoma 99.4% | SN12C renal 89.3% | TK-10 renal 114% | ACHN renal 87.8% | A498 renal 79% | MOLT-4 leukemia 35.6%
active: EKVX NSCLC -60.6% | UO-31 renal -75% | CAKI-1 renal -31.9% | CCRF-CEM leukemia -55.5%

Cc1[nH]c(-c2cc(N)ccc2Cl)c2c1C(=O)CCCC2
active: TK-10 renal 1.81% | CAKI-1 renal 2.45%
inactive: SK-MEL-2 melanoma 31% | EKVX NSCLC 36.5% | SN12C renal 35% | UO-31 renal 10.1% | ACHN renal 19.8% | A498 renal 27% | CCRF-CEM leukemia 52.3% | MOLT-4 leukemia 52.7%

COc1cccc(-c2nc3sccn3c2-c2ccnc(NCCCNS(=O)(=O)c3cccc(Cl)c3)c2)c1
active: MOLT-4 leukemia 9.9%
inactive: SK-MEL-2 melanoma 39.8% | EKVX NSCLC 40.6% | SN12C renal 45.5% | UO-31 renal 20.4% | TK-10 renal 71.5% | ACHN renal 37.5% | CAKI-1 renal 25.9% | A498 renal 54.4% | CCRF-CEM leukemia 18.1%

OCc1ccc(N2CCc3cccc(F)c3C2)cc1Cl
inactive: SK-MEL-2 melanoma 91.1% [0.1 µM] | EKVX NSCLC 104% [0.1 µM] | SN12C renal 92.9% [0.1 µM] | UO-31 renal 91.6% [0.1 µM] | ACHN renal 108% [0.1 µM] | CAKI-1 renal 63.5% [0.1 µM] | CCRF-CEM leukemia 96% [0.1 µM] | MOLT-4 leukemia 100% [0.1 µM]
active: TK-10 renal -0.0842% [0.1 µM] | A498 renal -16.3% [0.1 µM]

O=C1/C(=C/c2cn(-c3ccccc3)nc2-c2ccccc2)SC(=S)N1CCc1ccccc1
inactive: SK-MEL-2 melanoma 108% | EKVX NSCLC 96.6% | SN12C renal 98.6% | UO-31 renal 88.5% | TK-10 renal 106% | ACHN renal 104% | CAKI-1 renal 85.2% | A498 renal 95.7% | CCRF-CEM leukemia 102% | MOLT-4 leukemia 99.4%

O=C(N=Nc1c(O)[nH]c2ccc(Br)cc12)c1cc(-c2ccccc2)on1
inactive: SK-MEL-2 melanoma 95.6% | EKVX NSCLC 91.3% | SN12C renal 100% | UO-31 renal 90.5% | TK-10 renal 108% | ACHN renal 103% | CAKI-1 renal 88.7% | A498 renal 77.6% | CCRF-CEM leukemia 102% | MOLT-4 leukemia 100%

COc1cccc(/C=C2\SC(=Nc3ccc(NC(C)=O)cc3)NC2=O)c1OC
inactive: SK-MEL-2 melanoma 110% | EKVX NSCLC 103% | SN12C renal 94.6% | UO-31 renal 60.8% | TK-10 renal 97.7% | ACHN renal 82.5% | CAKI-1 renal 67.9% | A498 renal 58.7% | CCRF-CEM leukemia 97.1% | MOLT-4 leukemia 99.2%

O=C1NC(=S)N[C@H]1CC(=O)n1cnc2ccccc21
inactive: SK-MEL-2 melanoma 104% | EKVX NSCLC 90.5% | SN12C renal 95.4% | UO-31 renal 75.5% | TK-10 renal 112% | ACHN renal 95.3% | CAKI-1 renal 88.7% | A498 renal 80.3% | CCRF-CEM leukemia 112% | MOLT-4 leukemia 108%

Cc1ccc2c(c1)C(=O)/C(=C/c1cccc(OCC(=O)c3ccc(Cl)cc3)c1)CS2
active: CCRF-CEM leukemia -2.6%
inactive: SK-MEL-2 melanoma 58.2% | EKVX NSCLC 91.9% | SN12C renal 88.4% | UO-31 renal 71.2% | TK-10 renal 93% | ACHN renal 99.6% | CAKI-1 renal 89.2% | A498 renal 80.4% | MOLT-4 leukemia 19.1%

COc1cc(-c2ccc3c(c2)NC(=O)/C3=C\c2ccc[nH]2)ccc1O
inactive: SK-MEL-2 melanoma 31.4% | EKVX NSCLC 35.6% | SN12C renal 27.5% | UO-31 renal 14.5% | TK-10 renal 35.7% | ACHN renal 11.6% | CAKI-1 renal 11.2% | A498 renal 64% | CCRF-CEM leukemia 12.3% | MOLT-4 leukemia 10.3%

O=S(=O)(Nc1ccc(I)cc1F)c1ccc(-c2cnc(C3CC3)o2)cc1
inactive: SK-MEL-2 melanoma 40.7% | EKVX NSCLC 68.5% | SN12C renal 71.5% | UO-31 renal 70.1% | TK-10 renal 88.6% | ACHN renal 77.2% | CAKI-1 renal 40.9% | CCRF-CEM leukemia 61.1% | MOLT-4 leukemia 37.5%
active: A498 renal -10%

O=C(CN1C(=O)/C(=C/c2ccc(Cl)cc2)SC1=S)NCCCN1CCOCC1
inactive: SK-MEL-2 melanoma 111% | EKVX NSCLC 90.7% | SN12C renal 94.7% | UO-31 renal 83.2% | TK-10 renal 117% | ACHN renal 94.6% | CAKI-1 renal 89.4% | A498 renal 104% | CCRF-CEM leukemia 105% | MOLT-4 leukemia 102%

COc1cc2c(cc1-c1c(C)noc1C)ncc1nc(-c3ccccn3)n([C@H](C)COC(F)F)c12
active: A498 renal -12.2%
inactive: SK-MEL-2 melanoma 76.3% | EKVX NSCLC 59% | SN12C renal 62.8% | UO-31 renal 18.8% | TK-10 renal 33% | ACHN renal 40.1% | CAKI-1 renal 34.2% | CCRF-CEM leukemia 41% | MOLT-4 leukemia 44.4%

O=C1CSC(=S)N1CCc1ccc(O)cc1
inactive: SK-MEL-2 melanoma 103% | EKVX NSCLC 97.8% | SN12C renal 81.6% | UO-31 renal 60.3% | TK-10 renal 68.7% | ACHN renal 91.4% | CAKI-1 renal 81.4% | A498 renal 97% | CCRF-CEM leukemia 51.1% | MOLT-4 leukemia 93.4%

c1csc(C2=NN3C(C2)c2ccccc2OC3c2ccncc2)c1 (stereo not given)
inactive: SK-MEL-2 melanoma 96.3% | EKVX NSCLC 78.2% | SN12C renal 89.9% | UO-31 renal 64.5% | TK-10 renal 111% | ACHN renal 97.7% | CAKI-1 renal 78.2% | A498 renal 110% | CCRF-CEM leukemia 95.8% | MOLT-4 leukemia 94.4%

O=C1Nc2c(ccc(Cl)c2Cl)/C1=C\c1cc(C(F)(F)F)cc(C(F)(F)F)c1
inactive: SK-MEL-2 melanoma 38.4% | EKVX NSCLC 26.9% | SN12C renal 14.2% | UO-31 renal 16.6% | TK-10 renal 26% | CCRF-CEM leukemia 30.8%
active: ACHN renal 8.13% | CAKI-1 renal 8.62% | A498 renal -23.7% | MOLT-4 leukemia -14.2%

O=C1/C(=C/c2ccc3c(c2)OCO3)SC(=S)N1CCc1ccc(O)cc1
inactive: SK-MEL-2 melanoma 100% | EKVX NSCLC 98.8% | SN12C renal 92.1% | UO-31 renal 58.8% | TK-10 renal 81.3% | ACHN renal 97.2% | CAKI-1 renal 81% | A498 renal 111% | CCRF-CEM leukemia 56.7% | MOLT-4 leukemia 87.3%

COc1cc2nc(N3CCCC3)nc(NCC3CCCCC3)c2cc1OC
active: SK-MEL-2 melanoma -43.5% | TK-10 renal -34.7% | A498 renal -3.66% | CCRF-CEM leukemia -9.68% | MOLT-4 leukemia -16.3%
inactive: EKVX NSCLC 40.2% | SN12C renal 59.6% | UO-31 renal 42.5% | ACHN renal 16.8% | CAKI-1 renal 13.3%

CCN1CCC2(CC1)NC(=O)c1c(c3ccc(Cl)c(Cl)c3n1C)C2C#N (stereo not given)
active: A498 renal 3.01%
inactive: SK-MEL-2 melanoma 21.4% | EKVX NSCLC 68.8% | SN12C renal 49.4% | UO-31 renal 43% | TK-10 renal 54.5% | ACHN renal 45.6% | CAKI-1 renal 37.3% | CCRF-CEM leukemia 39.5% | MOLT-4 leukemia 24.4%

CCN=C1C=CC(=C(c2ccc(N)cc2)c2ccc(N(CC)CC)c(C)c2)C=C1
active: SK-MEL-2 melanoma -15.3% | SN12C renal -14% | UO-31 renal 3.22% | ACHN renal -2.24% | A498 renal -26.5% | CCRF-CEM leukemia -19.5% | MOLT-4 leukemia -4.13%
inactive: EKVX NSCLC 10.6% | TK-10 renal 15.4% | CAKI-1 renal 14.1%

O=C(Oc1cccnc1)c1ccsc1Nc1ccnc(C(F)(F)F)c1
inactive: SK-MEL-2 melanoma 72.6% | EKVX NSCLC 110% | SN12C renal 55.2% | UO-31 renal 91.6% | TK-10 renal 94.8% | ACHN renal 107% | CAKI-1 renal 72.7% | A498 renal 104% | CCRF-CEM leukemia 23.7%
active: MOLT-4 leukemia 8.64%

CCOC(=O)C(C)(C#N)C1C=CCCC1 (stereo not given)
inactive: SK-MEL-2 melanoma 96.5% | EKVX NSCLC 96.7% | SN12C renal 95% | UO-31 renal 84% | TK-10 renal 83.2% | ACHN renal 92.3% | CAKI-1 renal 75.1% | A498 renal 63.2% | CCRF-CEM leukemia 84.6% | MOLT-4 leukemia 98%

O=c1nc2oc3ccc4ccccc4c3cc-2s1
inactive: SK-MEL-2 melanoma 31.9% | EKVX NSCLC 46.1% | SN12C renal 41.1% | UO-31 renal 46.9% | TK-10 renal 54.7% | ACHN renal 41% | CAKI-1 renal 22.1% | CCRF-CEM leukemia 13.7% | MOLT-4 leukemia 25.1%
active: A498 renal -1.24%

COc1cccc(-c2nn(C(C)(C)C)cc2-c2ccnc(NCCCNS(=O)(=O)c3cccc4ccccc34)c2)c1
inactive: SK-MEL-2 melanoma 111% | EKVX NSCLC 98.9% | SN12C renal 103% | UO-31 renal 91.1% | TK-10 renal 101% | ACHN renal 107% | CAKI-1 renal 96.6% | A498 renal 76.9% | CCRF-CEM leukemia 102% | MOLT-4 leukemia 104%

CCn1c(Cc2ccccc2Nc2c(Cl)cccc2Cl)nnc1SCC(=O)NN1C(=O)/C(=C/c2cc(OC)c(O)c(OC)c2)SC1=S
inactive: SK-MEL-2 melanoma 30.7% | EKVX NSCLC 60.2% | SN12C renal 54.8% | UO-31 renal 59.6% | TK-10 renal 70% | ACHN renal 58.9% | CAKI-1 renal 37% | A498 renal 20.6% | CCRF-CEM leukemia 19.1% | MOLT-4 leukemia 23.1%

OC(c1cc2cc(Cl)c(Cl)cc2c2cc(C(F)(F)F)ccc12)C1CCCCN1 (stereo not given)
active: SK-MEL-2 melanoma -54.2% | EKVX NSCLC -24.8% | SN12C renal -73.2% | UO-31 renal -74.2% | TK-10 renal -75.2% | ACHN renal -82.5% | CAKI-1 renal -46.4% | CCRF-CEM leukemia -45% | MOLT-4 leukemia -60.3%
inactive: A498 renal 48.1%
